From PubChem
HIV RNase H inh-1 = blocks HIV-1 RNase H cleavage of RNA/DNA duplex; inhibition, % at 10 µM; P04585; RT-RNase H RNA/DNA duplex cleavage, fluorescence; 65,000 compounds, 1.9% hits; in the data active = inhibition above about 50%
HIV RNase H inh-2 = confirmation of HIV-1 reverse transcriptase RNase H inhibitors; shares compounds with HIV RNase H inh-1; Recombinant RT RNase H, fluorescent RNA/DNA duplex cleavage; AID 651; 1,000 compounds, 39% hits; inhibition, % at 10 µM; in the data active = inhibition above about 48%; inconclusive = no clear call, values can overlap the other calls
* hit, by the source's call; ? = inconclusive. This is one part of a sample in which hits are shown more often than they occur.

SMILES	HIV RNase H inh-1	others
COc1ccccc1-c1cc(C(=O)N2CCN(c3ccc(F)cc3)CC2)no1	72.0*	HIV RNase H inh-2=24.5
CCCCc1ccc(C2C(C#N)=C(N)SC(N)=C2C#N)s1	5.8
CC(C)OC(=O)CSc1nc2ncccc2[nH]1	-15.9
COc1cccc(C2NC(=O)NC(C)=C2C(=O)Nc2cccc(C)c2C)c1 (stereo not drawn)	-1.0
O=C(CSc1nnnn1-c1ccc2c(c1)OCCO2)OC1CCCCC1	87.3*	HIV RNase H inh-2=28.3
CCOC(=O)c1ccc(N2CSC3=C(C#N)C(c4ccc(OC)cc4OC)CC(=O)N3C2)cc1 (stereo not drawn)	16.4
O=S(=O)(NC1CCc2ccccc21)c1ccc(S(=O)(=O)N2CCCC2)cc1 (stereo not drawn)	-2.7
COc1ccccc1OCCn1c(CO)nc2ccccc21	-5.8
Cc1cc(NC(=O)c2ccc(NC(=O)C(C)Oc3ccccc3)cc2)no1 (stereo not drawn)	8.7
O=C(NCCCN1CCCC1=O)c1cc(=O)c2ccccc2o1	-9.3
N#Cc1cc(-c2ccccc2)nn1-c1ccccc1	91.5*	HIV RNase H inh-2=55.9*
CCCc1cc(C(=O)Nc2sc3c(c2C(=O)OCC)CCCC3)no1	25.9
COc1ccc(NC(=O)c2cc(-c3cc(C)ccc3O)n[nH]2)cc1Cl	50.7*	HIV RNase H inh-2=5.3
COc1ccc(OC)c(N2C(=O)CC(Cc3ccc(C)cc3)C2=O)c1 (stereo not drawn)	-3.4
COc1ccc(C2=NO[C@@H]3C(=O)N(c4cccc(C)c4C)C(=O)[C@H]23)cc1OC	6.4
CCCCSc1nc(N)c(NC(=O)c2ccco2)c(=O)[nH]1	-16.2
Cc1ccccc1N1C(=O)CC(Sc2nnc(-c3ccccc3)o2)C1=O (stereo not drawn)	57.6*	HIV RNase H inh-2=44.7
Cc1ccc(C)c(C(C)NC(=O)C2C3CCC(O3)C2C(=O)O)c1 (stereo not drawn)	5.0
Fc1ccc(C2=Nn3c(nnc3-c3n[nH]c4c3CCC4)SC2)cc1	-26.9
CC(C)N1C(=S)SC2CS(=O)(=O)C=C21 (stereo not drawn)	-2.2
O=C(CCN1CCc2ccccc2C1)Nc1ccc(F)cc1	-12.2
Cc1c(C)[n+](=O)c(-c2cccs2)c(C)n1[O-]	2.1
Cn1c(SCC(=O)NCc2ccc3c(c2)OCO3)nc2scc(-c3cccs3)c2c1=O	17.5
O=C(CSc1ncn[nH]1)c1ccccc1	69.9*	HIV RNase H inh-2=67.1*
O=c1[nH]cnc2c1cnn2Cc1ccccc1	-4.2
SMILES	HIV RNase H inh-1	others
COC(=O)CSc1ccccc1C(=O)OC	-15.3
CCC(C)(C)n1nnnc1C(c1cc(OC)c(OC)c(OC)c1)N1CCN(c2ccccc2)CC1 (stereo not drawn)	-14.0
O=C(CC1(O)C(=O)Nc2cc(Cl)cc(Cl)c21)c1ccccc1O (stereo not drawn)	-18.8
COc1ccc(C2(C(=O)N3CCOCC3)CCOCC2)cc1OC	-0.6
COc1nc(-c2ccccc2)ccc1-c1noc(-c2ccccc2)n1	0.0
CCOc1ccccc1-c1nc(-c2ccc(NC(=O)Cc3ccc(OC)cc3)cc2)no1	64.4*	HIV RNase H inh-2=?
Cc1c(C(=O)Nc2ccccc2N2CCOCC2)sc2nc3n(c(=O)c12)CCC3	-1.5
NCC[C@H](O)C(=O)N[C@@H]1C[C@H](N)[C@@H](O[C@H]2O[C@H](CN)[C@@H](O)[C@H](O)[C@H]2O)[C@H](O)[C@H]1O[C@H]1O[C@H](CO)[C@@H](O)[C@H](N)[C@H]1O	7.0
CN(C)c1ccc(NC(=O)Cn2ncn3c(cc4ccccc43)c2=O)cc1	21.4
COc1ccccc1N1C(=O)CC(Sc2nc(C)cc(C)n2)C1=O (stereo not drawn)	31.9
COCCn1c(=O)c2c3c(sc2n(CC(N)=O)c1=O)CCCC3	3.6
C=CCn1c(SCC(=O)Nc2ccccc2OC)nnc1-c1ccccn1	-18.9
Cc1cc(C(=O)Nc2ccccc2C#N)n(-c2ccccc2)n1	-11.0
CCOC(=O)CC(Nc1nc(N2CCOCC2)nc(N2CCOCC2)n1)c1ccccc1Cl (stereo not drawn)	-24.7
COc1ccc(NC(=O)N2CCCCC2)cc1	-0.5
Cc1ccc2c(C)nc(NC3=NCN(CCc4ccccc4)CN3)nc2c1	27.8
COc1ccc(CCNC(=O)c2cnn3cccnc23)cc1OC	-40.5
COc1ccc2sc(N3C(=O)C4CC=C(C)CC4C3=O)nc2c1 (stereo not drawn)	-8.1
COC(=O)c1sc2ccccc2c1NC(=O)c1cccs1	-10.9
O=C1C2C3C=CC(CO)(O3)C2C(=O)N1c1ccccc1-c1ccccc1 (stereo not drawn)	61.1*	HIV RNase H inh-2=-4.9
CCOC(=O)c1c(-c2ccco2)csc1N	56.0*
COc1ccc(C2=NCC(CSc3nccc(=O)[nH]3)S2)cc1 (stereo not drawn)	-7.2
O=C(COc1ccc2ccccc2c1Br)Nc1ncn[nH]1	-13.5
CC(C)Cc1cc(C(=O)Nc2sc3c(c2C#N)CCCC3)no1	65.1*	HIV RNase H inh-2=68.3*
Cc1ccc(-n2c(SCC(N)=O)nc3c([nH]c4ccccc43)c2=O)cc1	-1.3
SMILES	HIV RNase H inh-1	others
CCNc1ccc2c(Cl)cc(=O)oc2c1	-6.9
Clc1ccc(-n2nnnc2SCc2c(-c3ccccc3)nc3sccn23)cc1	1.3
CCOC(=O)C1CCCN(C(=O)c2ccc3c(c2)NC(=O)C(N2CCOCC2)S3)C1 (stereo not drawn)	-5.8
Cn1cccc1Cc1nnc(SCC(=O)Nc2ccc3c(c2)OCCO3)n1CCc1ccccc1	-40.9
Cc1cc(C)c2cc(C#N)c(SCC(=O)NCC3CCCO3)nc2c1 (stereo not drawn)	-2.1
O=C(NCC1CCCO1)c1ccc2c(c1)C(=O)N(C1CCCCC1)C2=O (stereo not drawn)	5.7
CCC(C)(C)n1nnnc1C(C(C)C)N1CCSCC1 (stereo not drawn)	-7.7
CCOc1ccc(C(=O)Nc2c(C(N)=O)oc3ccccc23)cc1	-23.6
CC(=O)c1c(C)nc(-c2ccc(Cl)cc2)nc1NC(=O)C(C)C	-5.6
O=C(O)C1C2C=CC(O2)C1C(=O)Nc1ccc2c(c1)OCCO2 (stereo not drawn)	-0.5
NC(=O)c1cnccn1	-5.1
CCC(c1nnnn1C1CCCC1)N1CCN(c2ccccc2F)CC1 (stereo not drawn)	0.9
COC(=O)c1sc2ccccc2c1N	53.7*
O=C(Nc1cccnc1)c1coc(=O)c2ccccc12	-4.7
CCCOc1ccc(C(=O)N2CCCC2)cc1OC	-10.3
CC(C)c1c(C#N)c(N)nc(SCC(=O)c2cc3ccccc3oc2=O)c1C#N	75.0*	HIV RNase H inh-2=33.1
C=C(C)Cn1c(-c2ccc(OC)cc2)nc2ccccc21	-28.1
Cc1cc(C)nc(SCC(=O)NC2=NC(=O)C(C)S2)n1 (stereo not drawn)	27.7
O=C(CNC(=O)Cn1ccc2ccccc2c1=O)NCCCN1CCCCCC1	-13.5
O=C(NCC1CCCO1)c1ccc(CS(=O)(=O)Cc2ccc(F)cc2)o1 (stereo not drawn)	-11.6
CCCCCOC(=O)CSc1nc2c(c(=O)[nH]c(=O)n2C)n1Cc1ccc(Cl)cc1	34.1
O=C1CC(c2nc3ccccc3[nH]2)CN1c1ccccc1F (stereo not drawn)	63.2*	HIV RNase H inh-2=21.2
